# PubChem BioAssay (NCATS)
# Results filed as inconclusive are left out. Calls of active or inactive are those of the source. Calls come from the whole dose curve; as a rule, active = well fitted inhibition curve with a large enough effect; inconclusive = small, poorly fitted or top-dose-only effect; inactive = no such curve, though single readings can be large or run the other way.
# Assay: Confirmatory screen NINDS Rhodamine qHTS for Zika virus inhibitors (AID 1347161); note: nearly all actives have a fitted effect of over 60% in size
# Settings: purified enzyme assay, Rhodamine110 substrate fluorescence, 15 min; series mostly up to 114 µM
# In short: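 Single-chain NS2B-NS3 protease, 25 nM, pH 8.0; compounds preincubated 15 min. Activity: Rhodamine110 release from 1.5 microM substrate over 15 min, room temperature, data fitted to 4-parameter Hill.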
# Potency is the fitted concentration of half-maximal effect.
row,SMILES,Potency
1,Cn1c(=O)c(-c2c(Cl)cccc2Cl)cc2cnc(Nc3cccc(C(=O)O)c3)nc21,13.9 µM (active)
2,Cc1nc(C(=O)NCC(=O)O)c(O)c2ccc(Oc3ccccc3)cc12,34.9 µM (active)
3,O=S(=O)(O)c1ccc2cc(N=Nc3cc(S(=O)(=O)O)c4cccnc4c3O)ccc2c1,1.39 µM (active)
4,C=C1c2cccc(O)c2C(O)=C2C(=O)[C@@]3(O)C(O)=C(C(N)=O)C(=O)[C@@H](N(C)C)[C@@H]3[C@@H](O)[C@H]12,15.6 µM (active)
